Measurements reported in PubChem BioAssay AID588689 (Southern Research Specialized Biocontainment Screening …, 2011).
In all, about 340,000 compounds went through this assay and about 1,000 (0.29%) were called active. Cut-off read from the data, not from the text of the source: inconclusive = inhibition above about 29% without an active follow-up result; inactive = below that. These entries were drawn from the full list. Measured potencies and affinities stand elsewhere.

Molecular target: Genome polyprotein (Dengue virus type 2 (strain 16681-PDK53)) (UniProt P29991)
Assay: flavivirus cap methylation enzyme inhibition – biochemical, confirmation dose response, primary screen (AID 588689)
Settings: Dengue-2 NS5 methyltransferase capping enzyme assay, at 25 µM, stronger effect = higher value

Sequence of Genome polyprotein (Dengue virus type 2 (strain 16681-PDK53)) (P29991 whole entry, looked up): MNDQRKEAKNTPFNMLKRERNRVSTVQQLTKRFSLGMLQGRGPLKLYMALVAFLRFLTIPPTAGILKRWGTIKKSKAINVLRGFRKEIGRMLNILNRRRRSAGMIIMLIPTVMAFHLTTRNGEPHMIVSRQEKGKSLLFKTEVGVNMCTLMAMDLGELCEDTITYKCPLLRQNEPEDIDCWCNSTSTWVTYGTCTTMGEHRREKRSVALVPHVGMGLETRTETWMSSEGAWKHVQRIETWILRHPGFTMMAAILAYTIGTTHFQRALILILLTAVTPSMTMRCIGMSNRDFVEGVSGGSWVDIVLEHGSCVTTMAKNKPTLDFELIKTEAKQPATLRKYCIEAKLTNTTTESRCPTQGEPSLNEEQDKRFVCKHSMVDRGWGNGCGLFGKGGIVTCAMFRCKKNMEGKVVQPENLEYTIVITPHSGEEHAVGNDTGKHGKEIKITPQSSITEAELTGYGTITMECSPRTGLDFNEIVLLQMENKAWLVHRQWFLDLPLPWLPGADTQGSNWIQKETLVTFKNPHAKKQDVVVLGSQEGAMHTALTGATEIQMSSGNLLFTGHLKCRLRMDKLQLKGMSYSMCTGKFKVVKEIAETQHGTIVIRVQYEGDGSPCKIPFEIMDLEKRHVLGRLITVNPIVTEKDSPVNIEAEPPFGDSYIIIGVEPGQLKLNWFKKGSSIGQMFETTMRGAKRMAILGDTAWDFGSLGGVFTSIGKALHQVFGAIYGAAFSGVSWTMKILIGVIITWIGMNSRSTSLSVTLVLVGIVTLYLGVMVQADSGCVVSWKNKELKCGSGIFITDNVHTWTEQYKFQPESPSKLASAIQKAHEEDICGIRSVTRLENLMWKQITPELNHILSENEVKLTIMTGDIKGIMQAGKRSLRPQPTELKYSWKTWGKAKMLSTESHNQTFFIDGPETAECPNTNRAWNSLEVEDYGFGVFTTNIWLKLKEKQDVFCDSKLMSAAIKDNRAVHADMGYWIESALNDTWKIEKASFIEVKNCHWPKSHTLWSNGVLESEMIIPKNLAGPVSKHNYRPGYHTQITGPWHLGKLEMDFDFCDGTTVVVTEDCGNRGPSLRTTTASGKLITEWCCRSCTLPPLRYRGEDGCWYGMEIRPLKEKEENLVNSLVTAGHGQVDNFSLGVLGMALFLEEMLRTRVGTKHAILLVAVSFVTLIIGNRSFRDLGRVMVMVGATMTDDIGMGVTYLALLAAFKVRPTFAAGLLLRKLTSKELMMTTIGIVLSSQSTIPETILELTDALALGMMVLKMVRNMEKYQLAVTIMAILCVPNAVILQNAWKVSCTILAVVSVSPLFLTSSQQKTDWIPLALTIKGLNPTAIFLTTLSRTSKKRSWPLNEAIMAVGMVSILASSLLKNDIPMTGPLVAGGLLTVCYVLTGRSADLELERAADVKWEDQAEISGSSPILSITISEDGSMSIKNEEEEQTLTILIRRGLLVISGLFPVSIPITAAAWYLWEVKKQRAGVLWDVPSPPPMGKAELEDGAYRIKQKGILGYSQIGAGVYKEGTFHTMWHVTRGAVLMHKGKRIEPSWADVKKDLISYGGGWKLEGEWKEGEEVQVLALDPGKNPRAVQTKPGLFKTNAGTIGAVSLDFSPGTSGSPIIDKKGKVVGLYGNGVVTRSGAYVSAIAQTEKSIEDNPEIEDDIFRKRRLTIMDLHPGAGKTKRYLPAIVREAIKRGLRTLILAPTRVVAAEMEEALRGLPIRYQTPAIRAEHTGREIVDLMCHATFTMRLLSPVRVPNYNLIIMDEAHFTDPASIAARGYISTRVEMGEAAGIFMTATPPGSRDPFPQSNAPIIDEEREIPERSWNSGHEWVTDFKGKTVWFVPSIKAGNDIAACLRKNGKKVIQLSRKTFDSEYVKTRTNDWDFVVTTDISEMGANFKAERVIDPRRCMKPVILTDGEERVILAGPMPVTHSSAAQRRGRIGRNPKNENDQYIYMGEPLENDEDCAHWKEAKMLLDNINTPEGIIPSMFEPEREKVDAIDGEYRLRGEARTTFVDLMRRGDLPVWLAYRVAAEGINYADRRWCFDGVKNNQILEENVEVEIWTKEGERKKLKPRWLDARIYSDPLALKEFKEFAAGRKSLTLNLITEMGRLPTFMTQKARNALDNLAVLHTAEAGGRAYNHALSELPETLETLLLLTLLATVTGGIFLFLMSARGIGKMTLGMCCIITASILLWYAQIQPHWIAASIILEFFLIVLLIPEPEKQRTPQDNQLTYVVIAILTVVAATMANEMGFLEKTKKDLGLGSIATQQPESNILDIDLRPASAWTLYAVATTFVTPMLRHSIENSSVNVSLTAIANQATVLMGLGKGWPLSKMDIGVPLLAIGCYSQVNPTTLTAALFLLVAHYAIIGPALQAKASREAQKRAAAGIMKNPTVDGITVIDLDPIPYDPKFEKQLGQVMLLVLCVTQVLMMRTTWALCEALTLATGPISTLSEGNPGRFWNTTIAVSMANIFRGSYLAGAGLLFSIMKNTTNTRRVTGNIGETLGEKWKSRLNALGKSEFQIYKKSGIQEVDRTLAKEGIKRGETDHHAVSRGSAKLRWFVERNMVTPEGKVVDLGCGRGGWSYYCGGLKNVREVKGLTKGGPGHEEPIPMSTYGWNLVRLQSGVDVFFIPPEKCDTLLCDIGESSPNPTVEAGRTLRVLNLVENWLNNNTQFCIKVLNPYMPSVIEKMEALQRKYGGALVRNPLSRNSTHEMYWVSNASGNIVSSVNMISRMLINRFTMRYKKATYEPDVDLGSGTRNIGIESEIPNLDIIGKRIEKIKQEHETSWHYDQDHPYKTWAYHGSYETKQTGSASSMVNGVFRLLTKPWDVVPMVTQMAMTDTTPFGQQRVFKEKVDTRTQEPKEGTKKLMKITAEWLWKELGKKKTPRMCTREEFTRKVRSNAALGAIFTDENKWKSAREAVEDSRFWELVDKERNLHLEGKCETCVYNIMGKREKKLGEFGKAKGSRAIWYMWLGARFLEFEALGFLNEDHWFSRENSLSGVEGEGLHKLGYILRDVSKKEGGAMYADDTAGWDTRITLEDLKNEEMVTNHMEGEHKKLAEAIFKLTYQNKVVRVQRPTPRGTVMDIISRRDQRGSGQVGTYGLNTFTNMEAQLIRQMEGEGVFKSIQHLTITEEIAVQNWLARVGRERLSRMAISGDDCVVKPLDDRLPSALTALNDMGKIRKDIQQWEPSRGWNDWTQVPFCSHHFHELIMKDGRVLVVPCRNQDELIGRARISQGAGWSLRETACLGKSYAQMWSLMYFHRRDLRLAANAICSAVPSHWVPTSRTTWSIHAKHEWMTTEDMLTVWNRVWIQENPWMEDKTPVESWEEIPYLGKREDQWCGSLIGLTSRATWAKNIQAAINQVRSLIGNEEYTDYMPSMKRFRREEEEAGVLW

Row | Structure (SMILES) | inhibition | inhibition (measured here: pilot screen replicate inhibition) [%]
1 | O=C(Nc1ccc2c(c1)OCO2)c1n[nH]c(=O)c2ccccc12 | 11.1% (inactive) | –
2 | CSCCC(NC(=O)C1CC1)c1nc2ccccc2[nH]1 (stereo not given) | -5.48% (inactive) | –
3 | C[C@H](NC(=O)c1nc[nH]c1C(=O)N1CCN(C(=O)OC(C)(C)C)CC1)C(=O)OCc1ccccc1 | -2.48% (inactive) | –
4 | O=C(Nc1ccc(C(F)(F)F)cc1)c1csc(-c2ccncc2)n1 | -2.96% (inactive) | –
5 | CSc1nsc(SC)c1NC(=O)N1CCCC1 | -1.61% (inactive) | –
6 | O=C(O)c1cc(-c2ccc(/C=C3\NC(=O)N(c4ccc(Cl)cc4)C3=O)o2)ccc1Cl | 13.8% (inactive) | –
7 | C#CCN1C(=O)S/C(=C\c2ccc(-c3ccc(Cl)c(C(=O)O)c3)o2)C1=O | 2.31% (inactive) | –
8 | O=C(O)c1cc(-c2ccc(/C=C3\NC(=O)N(c4ccccc4)C3=O)o2)ccc1Cl | 3.09% (inactive) | –
9 | Cc1ccc(N2NC(=O)/C(=C/c3ccc(-c4ccc(Cl)c(C(=O)O)c4)o3)C2=O)cc1 | 15.4% (inactive) | –
10 | Cc1cn([C@H]2C[C@H](O)[C@@H](CNC(=O)CNC(=O)CN)O2)c(=O)[nH]c1=O | 2.27% (inactive) | –
11 | CCOc1ccc2nc(N/C(N)=N/S(=O)(=O)c3ccc(C)cc3)nc(C)c2c1 | -2.74% (inactive) | –
12 | Cc1ccc(NC(=O)CC(=O)c2ccccc2)cc1C | -1.66% (inactive) | –
13 | C[C@H](NC(=O)c1ccccc1Cl)C(=O)OC(C(=O)Nc1cc(C(F)(F)F)ccc1Cl)c1ccccc1 (stereo not given in full) | 6.11% (inactive) | –
14 | O=C(O)c1cc(S(=O)(=O)Nc2ccccc2C(=O)O)ccc1O | 24.8% (inactive) | –
15 | Oc1ccccc1N=N/C(=N/Nc1ccccc1O)c1ccccc1 | 6.32% (inactive) | –
16 | CC(=O)Nc1ccc(N2CCCCC2)c(C(=O)Nc2cccc(C)c2)c1 | 1.3% (inactive) | –
17 | Cc1cccc(NC(=O)c2cc(NC(=O)C3CCCCC3C(=O)O)ccc2N2CCOCC2)c1 (stereo not given) | 3.25% (inactive) | –
18 | Cc1cnc(C(=O)OCc2nc3ccsc3c(=O)[nH]2)cn1 | -4.41% (inactive) | –
19 | Cc1ncc(CN2CCCC(C(=O)Nc3ccc(-c4ccco4)cc3)C2)cn1 (stereo not given) | -25.6% (inactive) | –
20 | O=C1C(=C(O)c2ccccc2)C(=O)c2ccccc21 | 12.9% (inactive) | –
21 | O=C1C(=O)c2ccc(-c3ccccc3)cc2-c2ccccc21 | -10.1% (inactive) | 8.18
22 | COc1ccccc1-n1cc(-c2ccccc2)c2c(=S)nc[nH]c21 | 7.35% (inactive) | –
23 | COc1ccc(NC(=O)CCCc2ccccc2)cc1OC | -7.95% (inactive) | –
24 | CC(=O)NC(CC(=O)OCC(=O)c1ccc(NC(=O)CC(C)C)cc1)c1ccccc1 (stereo not given) | -7.74% (inactive) | –
